Each structure is given as a SMILES string. The campaign covered roughly 65,000 compounds. About 2,100 (3.2%) showed an effect of 50% or more. The median lay at about -52%. For the sample, strong results were picked, then their nearest neighbours and some compounds at random.

This assay has as its system Plasmodium falciparum. In words: Screen against P. falciparum Asexual Blood Stage (ABS), at 5uM. As to conditions: tested at 5 uM. It is filed as functional, Dd2.
Take `COc1ccsc1C(=O)Nc1cc(CN2CCOCC2)ccc1C`: the INHIBITION was -12.8%.

With `CCCc1ncc(CN(CCOC)Cc2cccs2)cn1`, the INHIBITION is -70.2%.

Turning to `CCN1CCOCC12CCN(c1nccs1)CC2`, the INHIBITION is recorded as -144%.

Consider `Cc1nc(CN2CCCC(CCc3ccccc3C)C2)c[nH]1` (stereo not given), for which the INHIBITION is reported as 14.6%.

On to `COCc1cccc(CNC(=O)CN2CCCC2c2noc(C)n2)c1` (stereo not given), for which the INHIBITION is -27.1%.

Take `COc1ccccc1N1CCC(CNCc2cccc(O)c2)C1` (stereo not given): the INHIBITION is 56.8%.

Take `O=S(=O)(C1CC1)N1CCC2(COCc3cnc(NCC4CC4)nc32)C1` (stereo not given): the INHIBITION was -35.7%.

With `COCCN1CCCC2(CCN(c3ccsc3)C2=O)C1` (stereo not given), the INHIBITION was 16%.

`CCSc1ncc(-c2cc(C3CC3)nc(N)c2C#N)cn1`: the INHIBITION was 4.79%.

For the compound `c1ccc(-c2nc(CCNC3CCOC4(CCOCC4)C3)no2)cc1` (stereo not given), the INHIBITION was -81.3%.

For `Cc1nc(CCCNC(=O)Nc2cc(F)cc(F)c2)n[nH]1`, the INHIBITION amounted to 0.825%.

In the case of `O=C(Cc1ccccc1)N1CCC(c2nnc(-c3ccccn3)o2)CC1`, the INHIBITION is 2.71%.

As to `Cc1ccccc1C(=O)Nc1ccc(OC2CCN(C)CC2)cc1`, the INHIBITION is -41.5%.

For `Cc1nccc(-c2cccc(NCC(=O)N3CCCC(C)C3)c2)n1` (stereo not given), the INHIBITION is -103%.

Take `Cc1ccc(-c2noc(CN3CCn4c(nnc4C4CC4)C3)n2)cc1`: the INHIBITION is -44.9%.

Consider `c1ccc2c(c1)CN(c1ncnc3c1CCNC3)CCO2`, for which the INHIBITION was determined as 65.9%.

Regarding `Cc1cc(N2CCCC(N(C)C)C2)n2nccc2n1` (stereo not given), the INHIBITION came to -65.1%.

In the case of `Cc1noc(C)c1CN1CCC2(CCN(Cc3cccc(F)c3)CC2)C1`, the INHIBITION is 67.9%.

Turning to `Cc1occc1C(=O)N1C[C@@H]2CCCO[C@@H]2[C@H](NC(=O)CC2CC2)C1`, the INHIBITION is given as -27.2%.

With `COCc1ccccc1NCc1csc(NC(C)=O)n1`, the INHIBITION was -51.9%.

On to `CCn1ccnc1CN1CCN(CC(=O)NC(C2CC2)C2CC2)CC1`, for which the INHIBITION is 61.4%.

`CCN(CC)Cc1cn2c(n1)CN(C1CCOC1)CC2` (stereo not given): the INHIBITION is -107%.

Regarding `CNC(=O)CC1CC2(CCN(c3ncccn3)CC2)c2ccccc21` (stereo not given), the INHIBITION is recorded as -87%.

As for `COCC1CC2(CCN(CC3CC3)CC2)CN1Cc1csc(C)n1` (stereo not given), the INHIBITION amounted to 53.4%.

With `CCOCc1nc2c(c(N(C)Cc3snnc3C)n1)CCNCC2`, the INHIBITION was -48%.

Take `Cc1cccc(C(C)C)c1NC(=O)CN(C)C(C)c1nccs1` (stereo not given): the INHIBITION is reported as 10.7%.

As to `Cc1cnc(CCN(C)C(=O)c2cccc(C)c2O)s1`, the INHIBITION was -152%.

For the compound `CC(C)(C)NC(=O)C1CSCN1C(=O)CCc1ccco1` (stereo not given), the INHIBITION is reported as -87.6%.

Regarding `O=S(=O)(NCCCN1CCCC1)c1cc(F)cc(F)c1`, the INHIBITION was determined as 67.4%.

As for `Cc1cnc(NC(=O)c2csc(NC3CCCC3)n2)s1`, the INHIBITION is listed as -86.7%.

With `Cc1cccc(C(CNC(=O)NCc2cc[nH]n2)N2CCOCC2)c1` (stereo not given), the INHIBITION is 53%.

For the compound `Cc1cc(-c2cnc(N3CCNC(=O)C3)nc2-c2ccncc2)on1`, the INHIBITION is given as -43.2%.

Turning to `Cc1ccc(CNCc2c[nH]nc2C(C)(C)C)c(OC2CCOC2)c1` (stereo not given), the INHIBITION amounted to 57%.

`Cc1ccc(CN2CCOC3(CCCN(c4cccc(F)c4)C3)C2)o1` (stereo not given): the INHIBITION was found to be 51.6%.

For the compound `C=Cn1ncc(CN2C[C@@H]3CCCN3C[C@@H]2Cc2ccccc2)c1C`, the INHIBITION is 25.8%.

As to `COCCCNC(=O)CN1CCC(N2CCN(C)C2=O)CC1`, the INHIBITION is recorded as -137%.

With `CCNC(=O)CCN1CCCC1c1cccc2c1OCCO2` (stereo not given), the INHIBITION is 52.7%.

For the compound `O=C(c1cccc2ncccc12)N1CCCC(n2ccnc2)C1` (stereo not given), the INHIBITION was -2.7%.

`CSc1nccc(N2CCC3(CCCN(Cc4ccc(F)cc4)C3)C2)n1` (stereo not given): the INHIBITION is 2.13%.

With `O=C(NCC(c1cccs1)N1CCOCC1)c1ccc(F)cc1Cl` (stereo not given), the INHIBITION turned out to be -46.5%.

On to `Cn1ccnc1CNCCNc1ncc(Cl)cc1Cl`, for which the INHIBITION is recorded as 41.8%.

With `CCc1cnc(N)nc1NCCN1CCCCC1`, the INHIBITION was 51.1%.

For the compound `COCC(=O)N1CCC2(CC1)COc1ccccc1S(=O)(=O)N(C)C2`, the INHIBITION is -129%.

Turning to `COc1c(CNCC(O)c2cccc(F)c2)c(C)nn1C` (stereo not given), the INHIBITION is reported as -92.7%.

`CN(Cc1cn2ccccc2c1C#N)C1CCCN(c2cccnn2)C1` (stereo not given): the INHIBITION is listed as -92.9%.

As to `CCOCCNc1nc(-c2ccncc2)nc2c1CCNCC2`, the INHIBITION was -46.1%.

Take `Cc1nn(C)cc1CN1CCCCCC1c1ccccc1Cl` (stereo not given): the INHIBITION is recorded as -104%.

Take `CC(C)N(C)Cc1cn2c(n1)CN(C(=O)Cc1ccccc1)CC2`: the INHIBITION was -63.5%.

For `Cc1nn(C)c(C)c1NC(=O)c1cccc(CN2CC[C@H](O)C2)c1`, the INHIBITION is -133%.

`CN(C)[C@@H]1CCN(S(=O)(=O)C2CC2)[C@H]1Cc1ccccc1`: the INHIBITION was 64.9%.

Turning to `Cc1cc(C)cc(OCCN(C)C2CCOC2=O)c1` (stereo not given), the INHIBITION is recorded as -68.2%.

Consider `COc1ccc(CC(=O)NC(C)c2nc3cccnc3n2C(C)C)cc1` (stereo not given), for which the INHIBITION was -100%.

For the compound `O=C1N(Cc2ccc(F)cc2)CCCC12CCN(C1CCSCC1)C2` (stereo not given), the INHIBITION is listed as 9.56%.

On to `CCN1CCCC(O)(CN(C)Cc2ccc(C)o2)C1` (stereo not given), for which the INHIBITION is 20.1%.

For `CC(C)OCCC(=O)NCC(O)c1c(F)cccc1F` (stereo not given), the INHIBITION is on record as -37.7%.

These data come from ChEMBL document CHEMBL4513216, “Probing the Open Global Health Chemical Diversity Library for Multistage-Active Starting Points for Next-Generation Antimalarials” (ACS Infect Dis, 2020).
